Measured values published in PubChem BioAssay AID2551 (National Center for Advancing Translational Sciences (NCATS), 2010).
Out of some 310,000 compounds screened, about 17,000 (5.5%) were called active. Not shown: some 11% with an inconclusive outcome. Calls come from the whole dose curve; as a rule, active = well fitted inhibition curve with a large enough effect; inconclusive = small, poorly fitted or top-dose-only effect, or effect the other way; inactive = no such curve, though single readings can be large or run the other way. Shown is part of a subset that was picked to be rich in actives.

Molecular target: Nuclear receptor ROR-gamma (Mus musculus) (UniProt P51450)
Experiment: qHTS for inhibitors of ROR gamma transcriptional activity; note: nearly all actives have a fitted effect of over 60% in size
Settings: Drosophila S2 Gal4-RORgamma UAS-luciferase reporter, 20 h; series mostly up to 53.6 µM; activity change, negative = inhibition: at the top concentration
Source text: NIH Molecular Libraries Probe Production Network [MLPCN] NIH Chemical Genomics Center [NCGC] MLPCN Grant: R03 DA026211-01 Assay Provider: Dan Littman, New York University Assay Overview: The retinoic acid-related orphan receptor (ROR) gamma is a transcription factor that has a central role in the differentiation of Th17 cells, a subset of T helper cells that secrete the inflammatory cytokines IL-17, IL-17F, and IL-22. Th17 cells have been implicated in graft versus host disease, autoimmune disease and asthma. ROR gamma is induced in naive T helper cells in the presence of TGF-beta combined with IL-6, IL-21, or IL-23, and thereafter directs the expression of the Th17 lineage cytokines. To study the mechanism of action of ROR gamma, an insect cell-based assay was screened. This Drosophila Schneider cell line was stably transfected with two vectors: a gene expressing a fusion of the Gal4 DNA binding domain and ROR gamma transactivation domain under the control of the metallothionine promoter and a Photinus luciferase reporter regulated by the Gal4 binding site enhancer, UAS. […] Small molecule inhibitors of ROR gamma activity are detected by a decrease in luciferase reporter activity.
Assay Protocol Summary: For screening, 600 cells in 4 uL/well were dispensed into white solid 1536-well plates (Grenier) using a solenoid-based dispenser. Following transfer of 23 nL compound or DMSO vehicle by a pin tool, the plates were incubated 1 hr at ambient temperature, and 1 uL/well copper sulfate (700 uM final concentration) was added. The plates were centrifuged 15 s at 1000 RPM and incubated 20 hr at ambient temperature. After addition of 1.5 uL Photinus luciferase detection reagent, the plates were incubated 10 min at ambient temperature and then read by an ViewLux (Perkin Elmer) to detect luminescence. Keywords: NIH Roadmap, MLPCN, MLI, MLSMR, qHTS, NCGC, qHTS, nuclear hormone receptor, retinoic acid-related orphan receptor, ROR gamma
% is set by controls: 0 for no effect and ±100 for the full control effect; potency is the fitted concentration of half-maximal effect.

Nuclear receptor ROR-gamma (Mus musculus), sequence (P51450 whole entry, looked up): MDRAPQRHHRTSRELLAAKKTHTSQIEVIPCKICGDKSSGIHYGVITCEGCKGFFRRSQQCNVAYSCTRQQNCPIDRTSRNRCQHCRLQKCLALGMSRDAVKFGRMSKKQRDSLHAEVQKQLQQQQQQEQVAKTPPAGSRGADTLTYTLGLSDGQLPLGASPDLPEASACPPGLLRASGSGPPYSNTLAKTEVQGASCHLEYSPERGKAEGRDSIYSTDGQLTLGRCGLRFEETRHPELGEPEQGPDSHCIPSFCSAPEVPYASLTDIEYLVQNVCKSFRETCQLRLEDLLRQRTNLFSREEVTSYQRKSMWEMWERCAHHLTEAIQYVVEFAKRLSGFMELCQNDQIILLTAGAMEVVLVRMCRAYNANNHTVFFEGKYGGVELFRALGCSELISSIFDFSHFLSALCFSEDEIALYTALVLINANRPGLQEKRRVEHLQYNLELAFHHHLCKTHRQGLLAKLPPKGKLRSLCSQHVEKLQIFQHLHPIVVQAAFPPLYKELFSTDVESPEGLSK

Activity change, negative = inhibition, inactive:
Cc1cccc(N2CCN(c3ccc(NC(=O)/C=C\C(=O)O)cc3)CC2)c1 8.37%, O=C(CSc1nc2ccccc2o1)N/N=C/c1ccccc1C(=O)O -6.91%, COCC(=O)Nc1c(C(=O)N2CCCC2)oc2ccccc12 26.7%, COC(CNC(=O)c1ccc2c(c1)ncn2-c1cc(C)cc(C)c1)OC 9.19%, Cc1ccccc1OCC(=O)NNC(=O)c1cc(S(=O)(=O)N(C)C)ccc1N1CCCC1 24.7%, Cc1noc(C)c1C(=O)OCC(=O)/C=C1\N(C)c2ccccc2C1(C)C 7.06%, CCCCN1C(=O)/C(=C2/Sc3ccc(Cl)cc3N2CC)SC1=S 1.27%, CCn1c2ccccc2c2cc(NC(=O)CNC)ccc21 -24.9%, COc1ccc2nc(SCC(=O)Nc3c(C)cc(C)cc3C)[nH]c2c1 19.9%, COCCn1c(-c2ccc(OC)c(OC)c2)nc2ccccc21 -28.3%, Oc1ccc2ccccc2c1C=Nc1ccccc1 -30.3%, CCC(C)C(NC(=O)C1CCC(=O)N1C(=O)OCc1ccccc1)C(=O)NC(C(=O)N1CCCC1C(N)=O)C(C)CC (centres undefined) 22.4%, COc1ccc(CCNC(=O)CN2C(=O)CCSc3ccccc32)c(OC)c1 -12.6%, COC1=C(N2CCOCC2)C(=O)c2ccccc2C1=O 4.55%, CCN(c1cccc(C)c1)S(=O)(=O)c1ccc(-c2coc(C)n2)cc1 3.96%, C[C@@H](NC(=O)[C@@H]1Cc2ccccc2CN1)C(=O)NC1CCCC1 5.75%, COc1ccc(S(=O)(=O)N2CCOC2CNC(=O)C(=O)NCc2ccncc2)cc1OC (centres undefined) -23.5%, CC(C)(C)c1ccc(C(=O)N2CCC(C(=O)N3CCCCC3)CC2)cc1 17.5%, C[n+]1ccc(C(=O)NCc2ccccc2)cc1 -17.6%, Cc1ccc(OCC(=O)c2cc(C)n(Cc3ccco3)c2C)c([N+](=O)[O-])n1 -33.6%, Cc1ccc(NC(=O)c2csc3c2CCCC3)cc1 12.7%, CCn1c2ccc(F)cc2c2nnc(SCCN3CCOCC3)nc21 -15.5%, CCNc1ncc2ncc(=O)n(CCc3ccccc3)c2n1 -13%, COc1ccccc1CNC(=O)c1ccc(CS(=O)(=O)c2ccccc2)o1 28.3%, CC(=O)CCC(=O)c1ccc2ccccc2c1 20.3%, Cc1cc(N2C(=O)C(O)=C(C(=O)c3ccc(C)o3)C2c2ccc(OCc3ccccc3)cc2)no1 (centres undefined) -4.37%, Cc1ccc(C)c2[nH]c(=O)c(CCNC(=O)c3cccs3)cc12 -1.69%, CN(CCC1CCOCC1)C(=O)CC1C(=O)NCCN1Cc1cccc(F)c1 (centres undefined) 5.46%, Brc1ccccc1C1N=C(c2ccccc2)NO1 (centres undefined) 2.38%, Cc1ccnc(NC(=O)CCCOc2ccccc2)c1 3.66%, COc1ccc(-c2[nH]ncc2CN(C)Cc2c(C)n[nH]c2C)c(OC)c1 -1.1%, Cc1nnc(SCC(=O)NNC(=O)c2ccc(Cl)cc2)n1CC1CCCO1 (centres undefined) 15%, COc1ccc(-n2ncc3c2CC(C)(C)CC3NC(=O)CCc2c(C)nn(C)c2C)cc1 (centres undefined) 17.1%, Cc1ccc2[nH]c(C)c(CCNC(=O)NC3CCCCC3)c2c1 25.9%, Cc1ccc(NC(=O)COc2ccc(/C=N\NC(=O)c3cccnc3)cc2)cc1C 8.19%, O=C(NC1CCCCCCC1)c1cccs1 -0.483%, COc1ccc(CC(=O)NC2CCSc3ccccc32)cc1OC (centres undefined) 7.66%, O=C(NCc1ccccc1)C(c1cccnc1)N(C(=O)c1csnn1)c1ccc(F)cc1 (centres undefined) 22.6%, Cc1cc(C)c(OCC(=O)N(Cc2cccs2)C2CCS(=O)(=O)C2)c(C)c1 (centres undefined) 4.49%, Cc1ccc(S(=O)(=O)NCC(=O)Nc2ccc3c(c2)OCCO3)cc1 -2.15%, CC(=O)NC(Cc1c[nH]c2ccccc12)C(=O)NCCc1ccccc1 (centres undefined) 6.43% [at 1.91 µM]

Potency, active:
CCS(=O)(=O)N1Cc2ccccc2CC1C(=O)Nc1nc2ccc(F)cc2s1 (centres undefined) 4.47 µM, Cc1cccc(-c2nc3ccc(C(=O)NCCN4CCN(C)CC4)cc3nc2-c2cccc(C)c2)c1 12.6 µM, Cc1ccccc1-n1nnc2c(=O)oc3ccccc3c21 7.94 µM, O=C(Nc1ccccc1Cl)/C(Cl)=C(\Cl)S(=O)c1ccccc1 (centres undefined) 0.891 µM, O=C(NNC(=S)NC(=O)c1cn(-c2ccccc2)nc1-c1ccccc1)c1ccncc1 2.82 µM, COc1cc(NC(=S)NCc2ccco2)c(OC)cc1Cl 7.08 µM, Cc1cc(S(=O)(=O)NCc2ccccn2)c(Cl)cc1Cl 7.08 µM, CC(C)CNC(=S)NC(=O)c1ccc(Cl)cc1 3.98 µM, CCCn1c(C2CCCN2c2nc(-c3ccc(OC)cc3)cs2)nc2ccccc21 (centres undefined) 2 µM, CN(C)c1ccc(/C=C/C(=O)c2ccc(O)cc2)cc1[N+](=O)[O-] 1.41 µM, CC1=NN(/C(=N\c2nnc(C)s2)Nc2ccccc2)[C@H](c2ccc(C)cc2)S1 8.91 µM, c1c2c(cc3sc(N4CCCCC4)nc13)OCCO2 0.794 µM

Potency, inactive:
Cc1nc(-c2ccc(Cl)cc2)sc1C(=O)NN
